From PubChem BioAssay
Records with an inconclusive call do not appear. Active and inactive are the calls of the source. Unless noted, no cut-off is given here; in the data, nearly all actives have AC50 up to about 37 µM.

Tests used:
[1] = viability loss in pontine glioma line – cell-based, SU-DIPG-XIII, MIPE4.0, CellTiter-Glo, qHTS, dose response (AID 1347061); conditions: CellTiter-Glo ATP luminescence;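 note: cells exposed to compound for 48 hours before readout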
[2] = viability loss in pontine glioma line – cell-based, SU-DIPG-XIII, MIPE5.0, CellTiter-Glo, qHTS, dose response (AID 1347064; cut-off not given, nearly all actives have AC50 up to about 23 µM;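 for AC50: cells exposed to compound for 48 hours before the viability read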); conditions: CellTiter-Glo ATP luminescence
[3] = molecular target: NAD(+) hydrolase SARM1 (Homo sapiens) (UniProt Q6SZW1); assay: blocking NAD cleavage by SARM1 SAM-TIR – cell lysate, NAD-Glo luminescence (AID 1508614;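 active = compound whose remaining NAD level is above about 45 nM, limit read from the data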;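 note: higher remaining NAD means stronger inhibition of SARM1 NADase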); conditions: SAM-TIR HEK293T lysate NADase, at 1 µM, stronger effect = higher value
[4] = test system: Hepatitis C virus NS3 helicase; assay: blockers of NS3h binding to ssDNA – biochemical, fluorescence polarization, LOPAC1280 library, primary screen (AID 687035; in the data active = inhibition above about 37%); conditions: Purified HCV NS3 helicase, Cy5-dT15 ssDNA binding fluorescence polarization; stronger effect = higher value; concentration not given here
[5] = compounds altering Cy5-DNA-NS3h complex signal – biochemical, LOPAC1280, artefact control for HCV NS3 helicase inhibitor project (AID 687037; call rule not given here); conditions: Cy5-DNA-NS3h complex fluorescence interference counterscreen
[6] = compounds altering HSF1 focus formation in cells – imaging, Selleck Cancer Library (AID 1347162; in the data active = plate-normalised HSF1 focus index below about 0.46); conditions: human cells, HSF1 nuclear foci imaging, at 10 µM; SSMD: measured here: HSF1 foci SSMD mean; cell count: measured here: cell number; plate-normalised HSF1 focus index: stronger effect = lower value
[7] = compounds altering circadian rhythm period length – cell-based, LOPAC library, luminescence reporter (AID 2774; call rule not given here;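 note: values are relative to mean of DMSO wells on each plate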); conditions: circadian reporter cells, at 7 µM, actives lie on both sides
[8] = growth inhibition, single agent or in combination, cell-based, chromothripsis tumors, cisplatin or BGB combos (AID 1671449; in the data active = inhibition above about 80%;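 note: cells exposed for 96 hours; 0% = vehicle DMSO and 100% = killing by high DMSO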); conditions: LFS_MB_P medulloblastoma cells
[9] = growth inhibition, single agent and combos, cell-based, chromothripsis tumors, cisplatin or BGB combos (AID 1671450; in the data active = inhibition above about 80%;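 note: cells exposed to compound for four days; 0% = vehicle DMSO and 100% = cell killing by high DMSO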); conditions: HDN33 neuroblastoma cells, stronger effect = higher value
[10] = growth inhibition, single agents and combos, ICB984, cell-based, cisplatin or BGB combos, synergistic combos for chromothripsis tumors (AID 1671451; call rule not given here;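 note: cells exposed for 96 hours before readout; 0% = vehicle DMSO and 100% = killing by high DMSO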); conditions: ICB984 medulloblastoma cells, drug combinations, stronger effect = higher value
[11] = growth inhibition, single agents and combos, LFS_MB_1R, cell-based, cisplatin or BGB combos, synergistic combos for chromothripsis tumors (AID 1671452; in the data active = inhibition above about 80%;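 note: cells exposed for 96 hours before readout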); conditions: LFS_MB_1R medulloblastoma cells, stronger effect = higher value
[12] = growth inhibition, single agents and combos, HTB85, cell-based, BGB or cisplatin IC20 combos, synergistic combos for chromothripsis tumors (AID 1671453; in the data active = inhibition above about 80%;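 note: cells exposed for 96 hours before readout; 0% = vehicle DMSO and 100% = high DMSO killing control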); conditions: HTB85 osteosarcoma cells, drug combinations, stronger effect = higher value
[13] = growth inhibition, single agents and combos, CRL2098, cell-based, BGB or cisplatin IC20 combos, synergistic combos for chromothripsis tumors (AID 1671454; in the data active = inhibition above about 80%;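 note: cells exposed for 96 h before readout; 0% = vehicle DMSO and 100% = killing by high DMSO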); conditions: CRL2098 osteosarcoma cells, drug combinations, stronger effect = higher value
[14] = growth inhibition, single agents and combos, HD-MB03, cell-based, BGB or cisplatin IC20 combos, synergistic combos for chromothripsis tumors (AID 1671455; in the data active = inhibition above about 83%;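 note: 0% = vehicle DMSO and 100% = high DMSO as cytotoxic control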); conditions: HD-MB03 medulloblastoma cells, stronger effect = higher value
[15] = growth inhibition, single agents and combos, UWB1.289, cell-based, BGB or cisplatin combos, synergistic combos for chromothripsis tumors (AID 1671456; in the data active = inhibition above about 80%;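 note: cells exposed to compound for four days; 0% = vehicle DMSO and 100% = killing by high DMSO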); conditions: UWB1.289 ovarian carcinoma cells, stronger effect = higher value
[16] = growth inhibition, MDA-MB-436, cell-based, BGB or cisplatin combos, synergistic combos for chromothripsis tumors (AID 1671458; call rule not given here;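 note: cells exposed for 96 hours; 0% = vehicle DMSO and 100% = killing by high DMSO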); conditions: MDA-MB-436 breast carcinoma growth inhibition, drug combinations, stronger effect = higher value
[17] = BT084 cell growth, single and combined drugs, ICGC_MB145, cisplatin and BGB IC40 combos (AID 1671461; in the data active = inhibition above about 80%;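 note: cells exposed to drugs for 96 hours; 0% = vehicle DMSO and 100% = high DMSO full killing control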); conditions: BT084 medulloblastoma cells, drug combinations, stronger effect = higher value
[18] = RCMB18 cell growth, single agent and combined, cisplatin and BGB IC40 combos (AID 1671462; in the data active = inhibition above about 80%;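 note: cells exposed to compound for four days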); conditions: RCMB18 medulloblastoma cells, stronger effect = higher value
[19] = CRL1545 cell growth, single agent and combined, cisplatin and BGB IC20 combos (AID 1671464; in the data active = inhibition above about 80%;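 note: cells exposed to compound for 96 hours before readout; 0% = vehicle DMSO and 100% = high DMSO killing control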); conditions: CRL1545 osteosarcoma cells, stronger effect = higher value
[20] = measured here: combination with BGB IC40, at 0.05 µM
[21] = measured here: with BGB IC20 combination, at 0.5 µM
[22] = measured here: with cisplatin IC20 combination, at 0.5 µM
[23] = measured here: combination with cisplatin, at 0.5 µM

NAD(+) hydrolase SARM1 (Homo sapiens), sequence (Q6SZW1 whole entry, looked up): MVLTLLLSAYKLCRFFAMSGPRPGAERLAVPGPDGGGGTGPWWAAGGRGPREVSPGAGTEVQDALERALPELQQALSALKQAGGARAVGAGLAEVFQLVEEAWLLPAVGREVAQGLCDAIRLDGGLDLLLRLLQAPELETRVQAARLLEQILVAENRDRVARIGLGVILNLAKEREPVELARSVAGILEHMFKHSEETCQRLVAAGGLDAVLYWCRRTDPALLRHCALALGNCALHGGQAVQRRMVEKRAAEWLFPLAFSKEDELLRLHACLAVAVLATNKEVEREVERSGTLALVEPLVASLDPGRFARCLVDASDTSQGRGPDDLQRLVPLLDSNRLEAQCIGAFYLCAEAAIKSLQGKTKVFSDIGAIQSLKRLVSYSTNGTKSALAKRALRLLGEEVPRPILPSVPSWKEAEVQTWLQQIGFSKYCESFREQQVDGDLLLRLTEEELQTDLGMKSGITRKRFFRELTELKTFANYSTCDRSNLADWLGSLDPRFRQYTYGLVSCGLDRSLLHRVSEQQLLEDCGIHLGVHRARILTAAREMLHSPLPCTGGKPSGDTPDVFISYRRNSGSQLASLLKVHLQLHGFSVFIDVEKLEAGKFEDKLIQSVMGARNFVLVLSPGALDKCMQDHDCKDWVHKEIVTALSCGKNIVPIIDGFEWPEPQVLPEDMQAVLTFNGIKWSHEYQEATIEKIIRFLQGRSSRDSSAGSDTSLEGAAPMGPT

## O=C(O)c1c(Cl)c(Cl)c(Cl)c(Cl)c1-c1c2cc(I)c(=O)c(I)c-2oc2c(I)c(O)c(I)cc12
[1]
  AC50: 16.6 µM (active)
[2]
  AC50: 6.61 µM (active)

## CC(=O)O[C@@]12CO[C@@H]1C[C@H](O)[C@@]1(C)C(=O)[C@H](O)C3=C(C)[C@@H](OC(=O)[C@H](O)[C@@H](NC(=O)OC(C)(C)C)c4ccccc4)C[C@@](O)([C@@H](OC(=O)c4ccccc4)[C@H]21)C3(C)C
[2]
  outcome: inactive
[3]
  remaining NAD: 10 nM (inactive)

## Cc1c(C)c2c(c(C)c1O)CCC(C)(COc1ccc(CC3SC(=O)NC3=O)cc1)O2 (configuration not stated)
[2]
  outcome: inactive

## C[C@]12CC[C@@H]3c4ccc(O)cc4C[C@@H](CCCCCCCCCS(=O)CCCC(F)(F)C(F)(F)F)[C@H]3[C@@H]1CC[C@@H]2O (some centres not stated)
[4]
  inhibition: 0% (inactive)
[5]
  fluorescence ratio (interference): 0.9 (inactive)
[1]
  outcome: inactive
[6]
  SSMD: 2.09
  cell count: 7000
  plate-normalised HSF1 focus index: 1.13 (inactive)
[3]
  remaining NAD: 10 nM (inactive)

## COc1nc(N)nc2c1ncn2[C@@H]1O[C@H](CO)[C@@H](O)[C@@H]1O
[1]
  outcome: inactive
[3]
  remaining NAD: 10 nM (inactive)

## CC1=C(C)C(=O)C(CCCCC#CCCCC#CCO)=C(C)C1=O
[7]
  period change: -0.105 h (inactive)
[4]
  inhibition: -2% (inactive)
[5]
  fluorescence ratio (interference): 1 (inactive)

## O[C@@H](CNC[C@H](O)[C@H]1CCc2cc(F)ccc2O1)[C@@H]1CCc2cc(F)ccc2O1
[1]
  outcome: inactive

## C=CCc1cc(OC)c(O)c(C(=O)NCCO)c1
[1]
  outcome: inactive

## COc1cc(Nc2c(C#N)cnc3cc(OCCCN4CCN(C)CC4)c(OC)cc23)c(Cl)cc1Cl
[6]
  SSMD: -18.3
  cell count: 5030
  plate-normalised HSF1 focus index: 0.345 (active)

## CCCCCCCCOc1ccccc1C(=O)Nc1ccc(C(=O)OCC[N+](C)(CC)CC)cc1
[1]
  outcome: inactive

## CN(c1nccc(=O)[nH]1)C1CCN(c2nc3ccccc3n2Cc2ccc(F)cc2)CC1
[1]
  outcome: inactive

## Cc1c(C(=O)NN2CCCCC2)nn(-c2ccc(Cl)cc2Cl)c1-c1ccc(Cl)cc1
[1]
  AC50: 20.9 µM (active)

## COC(=O)C1=C(C)NC(C)=C(C(=O)OCCN2CCN(C(c3ccccc3)c3ccccc3)CC2)C1c1cccc([N+](=O)[O-])c1 (configuration not stated)
[2]
  AC50: 8.33 µM (active)
[3]
  remaining NAD: 10 nM (inactive)

## Cc1ccc(-c2ncc(Cl)cc2-c2ccc(S(C)(=O)=O)cc2)cn1
[2]
  outcome: inactive

## C#Cc1cccc(Nc2ncnc3cc(OCCOC)c(OCCOC)cc23)c1
[6]
  SSMD: 2.72
  cell count: 6730
  plate-normalised HSF1 focus index: 1.14 (inactive)

## CC(C)(C)C(=O)OCOP(=O)(COCCn1cnc2c(N)ncnc21)OCOC(=O)C(C)(C)C
[1]
  AC50: 20.9 µM (active)
[2]
  AC50: 18.6 µM (active)

## CCOC(=O)Nc1ccc(NCc2ccc(F)cc2)nc1N
[7]
  period change: -0.33 h (inactive)
[4]
  inhibition: -3% (inactive)
[5]
  fluorescence ratio (interference): 1 (inactive)
[2]
  outcome: inactive
[8]; at 0.5 µM, stronger effect = higher value
  inhibition: -13% (inactive)
[8]; measured here: combination with BGB IC20, at 0.005 µM
  inhibition: -4.33%
[8]; measured here: combination with BGB IC40, at 0.005 µM
  inhibition: 50.9%
[8]; [20]
  inhibition: -18.8%
[8]; measured here: combination with cisplatin, at 0.5 µM, stronger effect = higher value
  inhibition: 4.96%
[8]; measured here: combination with cisplatin, at 5 µM, stronger effect = higher value
  inhibition: -32.9%
[9]; BGB combo, at 5 µM
  inhibition: -49%
[9]; at 0.5 µM
  inhibition: 0.72% (inactive)
[9]; cisplatin combo, at 5 µM
  inhibition: -18.8%
[9]; [21]
  inhibition: -18.2%
[9]; [22]
  inhibition: 17%
[9]; single agent, at 5 µM
  inhibition: -28.3%
[10]; BGB IC20 combo, at 0.005 µM
  inhibition: -2.86%
[10]; BGB IC40 combo, at 0.005 µM
  inhibition: -6.26%
[10]; BGB IC40 combo, at 0.05 µM
  inhibition: -38.3%
[10]; at 0.5 µM
  inhibition: -14.8% (inactive)
[10]; cisplatin combo, at 0.05 µM
  inhibition: -45.5%
[10]; cisplatin combo, at 0.5 µM
  inhibition: -9.07%
[10]; cisplatin combo, at 5 µM
  inhibition: -15.3%
[10]; measured here: 5 uM single agent, at 5 µM
  inhibition: -2.67%
[11]; at 0.5 µM
  inhibition: -9.81% (inactive)
[11]; [20]
  inhibition: -17%
[11]; [23]
  inhibition: -23.8%
[11]; measured here: combination with cisplatin, at 5 µM
  inhibition: -29.7%
[12]; at 0.5 µM
  inhibition: 21.2% (inactive)
[12]; measured here: with BGB IC20, at 0.5 µM
  inhibition: 57.6%
[12]; measured here: with BGB IC20, at 5 µM
  inhibition: 10.9%
[12]; measured here: with cisplatin IC20, at 0.5 µM
  inhibition: -16.9%
[12]; measured here: with cisplatin IC20, at 5 µM
  inhibition: 0.401%
[12]; single agent, at 5 µM
  inhibition: 1.76%
[13]; at 0.5 µM
  inhibition: -23.9% (inactive)
[13]; measured here: combination with BGB at IC20, at 0.5 µM
  inhibition: -12.9%
[13]; measured here: combination with cisplatin at IC20, at 0.5 µM
  inhibition: -33.8%
[14]; at 0.5 µM
  inhibition: -9% (inactive)
[14]; measured here: combo with BGB at IC20, at 0.5 µM
  inhibition: -9.72%
[14]; measured here: combo with cisplatin at IC20, at 0.5 µM
  inhibition: -9.37%
[15]; at 0.5 µM
  inhibition: 4.04% (inactive)
[15]; measured here: inhibition with BGB combination, at 0.05 µM
  inhibition: -16.5%
[15]; measured here: inhibition with cisplatin combination, at 0.05 µM
  inhibition: -2.73%
[16]; at 0.5 µM
  inhibition: -12.4% (inactive)
[16]; measured here: BGB combination, at 0.5 µM
  inhibition: -4.35%
[16]; measured here: BGB combination, at 5 µM
  inhibition: -17.6%
[16]; measured here: cisplatin combination, at 0.5 µM
  inhibition: -28%
[16]; measured here: cisplatin combination, at 5 µM
  inhibition: -26.4%
[17]; at 0.5 µM
  inhibition: 3.08% (inactive)
[17]; cisplatin combination, at 0.5 µM
  inhibition: 2.67%
[17]; cisplatin combination, at 5 µM
  inhibition: -33.2%
[17]; measured here: BGB IC40 combination 0.05 uM, at 0.05 µM
  inhibition: 71.5%
[17]; single agent, at 5 µM
  inhibition: 2.9%
[18]; at 0.5 µM
  inhibition: -10.8% (inactive)
[18]; cisplatin combo, at 5 µM
  inhibition: -27%
[18]; measured here: BGB IC40 combination, at 0.05 µM
  inhibition: 4.05%
[18]; [23]
  inhibition: -15.1%
[18]; single agent, at 5 µM
  inhibition: -7.25%
[19]; at 0.5 µM
  inhibition: 5.77% (inactive)
[19]; [21]
  inhibition: -17.8%
[19]; [22]
  inhibition: 16.2%
[19]; single agent, at 0.05 µM
  inhibition: -4.81%
[19]; single agent, at 5 µM
  inhibition: -34.9%

## Clc1cccc(C(c2ccc3nc[nH]c3c2)n2ccnc2)c1 (configuration not stated)
[2]
  outcome: inactive

## CCCCC(CC)COC(=O)C(C#N)=C(c1ccccc1)c1ccccc1 (configuration not stated)
[3]
  remaining NAD: 10 nM (inactive)

## O=C(O)c1nc(=O)[nH]c(=O)[nH]1
[2]
  outcome: inactive

## O=C(OC1C[C@H]2CC[C@@H](C1)[N+]21CCCC1)C(O)(c1ccccc1)c1ccccc1 (some centres not stated)
[3]
  remaining NAD: 10 nM (inactive)

## NC(=O)Cc1cccc(C(=O)c2ccccc2)c1N
[1]
  outcome: inactive

## CN1C[C@H]2c3ccccc3Oc3ccc(Cl)cc3[C@@H]2C1
[1]
  outcome: inactive
